Bioassay records as filed in PubChem.
Tb PYK inh = qHTS of Trypanosoma Brucei Inhibitors; Potency, µM (top dose mostly 76.8 µM), inactives show at the highest dose activity, negative = inhibition, usual class: inhibitors; actives 0.12% (n = 410,000); TbPYK enzyme, Kinase-Glo Plus ATP luminescence, 45 min; AID 624173, 2012; also: potency is read from the fitted curve at half-maximal effect; % is scaled to controls: 0 for no effect and ±100 for the full control effect; nearly all actives have a fitted effect of over 50% in size
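Assay buffer: 50 mM TEA pH 7.2, 100 mM KCl, 10 mM MgCl2, 0.05% BSA, 0.01% Tween-20. Pyruvate kinase from T. brucei plus substrate met compound, then ADP (130 uM final). Luminescence was read post 45 min RT.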
LmPK inhibitor = qHTS Assay for Inhibitors of Leishmania Mexicana Pyruvate Kinase (LmPK); Q27686; purified LmPK, Kinase-Glo ATP luminescence, 1 h; Potency, µM (doses to about 57.5 µM), for inactives: at the highest dose activity change, negative = inhibition, hits mostly inhibitors; actives 0.37% (n = 290,000); also: potency is read from the fitted curve at half-maximal effect; % is scaled to controls: 0 for no effect and ±100 for the full control effect
Target sequence (Q27686 whole entry, looked up): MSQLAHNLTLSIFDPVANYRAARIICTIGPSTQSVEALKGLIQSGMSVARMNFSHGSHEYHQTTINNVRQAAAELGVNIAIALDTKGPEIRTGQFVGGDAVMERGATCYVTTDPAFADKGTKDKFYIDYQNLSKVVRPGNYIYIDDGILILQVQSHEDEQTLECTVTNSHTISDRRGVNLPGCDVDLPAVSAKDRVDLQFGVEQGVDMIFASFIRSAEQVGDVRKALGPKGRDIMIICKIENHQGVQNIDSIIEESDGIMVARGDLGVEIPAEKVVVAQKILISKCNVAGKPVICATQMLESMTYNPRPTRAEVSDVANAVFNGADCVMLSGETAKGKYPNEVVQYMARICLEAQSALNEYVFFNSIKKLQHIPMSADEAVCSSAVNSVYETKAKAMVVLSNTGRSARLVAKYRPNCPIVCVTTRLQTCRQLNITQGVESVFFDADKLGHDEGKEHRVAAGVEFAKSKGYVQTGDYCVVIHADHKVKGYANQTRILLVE
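Kinase-Glo luminescence read after 1 h RT reaction of 0.1 nM LmPK with 0.5 mM PEP and 0.1 mM ADP. Activity scaled between uninhibited and enzyme-free controls.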
FBPA Giardia inh = qHTS Assay for Inhibitors of Fructose-1,6-bisphosphate Aldolase from Giardia Lamblia | A8B2U2 | purified Giardia FBPA | actives 0.71% (n = 290,000) | Potency, µM (top dose mostly 59.6 µM), for the others: top-dose activity, negative = inhibition, usual class: inhibitors; also: potency is read from the fitted curve at half-maximal effect; % is scaled to controls: 0 for no effect and ±100 for the full control effect; nearly all actives have a fitted effect of over 55% in size
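40 nM FBPA preincubated 10 min at RT with compound (up to 57.5 uM final), then substrate plus GAPDH/TPI/NAD/arsenate coupling and diaphorase/resazurin added. Fluorescence read after 20 min at RT, 525/598 nm.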
Shiga inhibitor = A qHTS for Small Molecule Inhibitors of Shiga Toxin; inhibition, % at 38.7 µM; Vero cells, Shiga toxin protein synthesis inhibition reporter; AID 2315, 2010; actives 9.2% (n = 290,000); in the data active = inhibition mostly above about 28%, no sharp cut-off; inactive = mostly below about 43%; also: 0% is about no effect
Cycloheximide cs = Cycloheximide Counterscreen for Small Molecule Inhibitors of Shiga Toxin; actives 12% (n = 300,000); cell reporter, cycloheximide protein synthesis inhibition counterscreen; max response, %; in the data active = max response mostly above about 13%, no sharp cut-off; inactive = mostly below about 14%; also: read at 38.3 µM for the half of the compounds with a filed dose; 0% is about no effect
RE007 growth inh = qHTS Assay for Inhibitors of the HIV-1 protein Vpr; actives 0.21% (n = 360,000); AID 651644, 2012; S. pombe RE007 Vpr strain, BacTiter-Glo ATP luminescence, 24 h; Potency, µM (titrated, usually from 92.2 µM), inactives show at the highest dose activity change, negative = less growth, hits mostly inhibitors; active = well fitted falling curve with a large enough effect; inconclusive = small, poorly fitted or top-dose-only effect; inactive = no such curve, though single readings can be large or run the other way; also: potency is read from the fitted curve at half-maximal effect; % is scaled to controls: 0 for no effect and ±100 for the full control effect; nearly all actives have a fitted effect of over 50% in size
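Fission yeast RE007 carrying one integrated HIV-1 vpr copy, seeded at OD 0.01 in PMG+AL medium with 23 nL pinned compound. Grown 24 h at 30 degrees; viability read by BacTiter-Glo luminescence after 5 min.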
* = called active by the depositor; ? = inconclusive; . = no result shown; + = active, no number; [ ] = another dose, or the depositor's remark. Many of the other results were omitted from the sample, so hits are more common in it than they were. Unless noted, calls follow the shape of the dose curve; as a rule, active = well fitted curve in the direction sought with a large enough effect; inconclusive = small, poorly fitted or top-dose-only effect, or another doubt; inactive = no such curve, though single readings can be large; an effect the other way counts as inactive or inconclusive.

SMILES	Tb PYK inh	LmPK inhibitor	FBPA Giardia inh	Shiga inhibitor	Cycloheximide cs	RE007 growth inh
COc1cc(SC)ccc1C(=O)Nc1ccc(Cl)cn1	-5.3%	-17.6%	-11.2%	76.9*	32.7*	-3.8%
OCC1O[C@@H](OC2C(O)C(CO)O[C@@]2(CO)O[C@@H]2OC(CO)C(O)C(O)C2O)C(O)C(O)C1O (some centres not stated)	.	.	1.9%	.	.	.
COC(=O)Nc1nnc(-c2ccc(OC)cc2)s1	0.8%	?	4.6%	101.5*	29.6*	-22.6%
CCn1c(SCc2cccc(Br)c2)nnc1-c1nonc1NC(C)=O	1.6%	.	.	.	.	.
O=C(c1cc(S(=O)(=O)N2CCCC2)c[nH]1)N1CCN(c2cccc(Cl)c2)CC1	1.8%	.	.	.	.	.
CC[C@H](c1ccccc1)c1noc(CCN(CC)CC)n1	3.4%	.	.	.	.	.
O=C(OCC(=O)N1CCOCC1)c1ccc(Br)cc1	4.0%	-0.3%	11.8%	60.1	19.8*	33.0%
O=C(/C=C/c1ccc2c(c1)OCO2)NCC1CCCO1 (configuration not stated)	-0.7%	-6.8%	-3.1%	63.2*	36.9*	-3.8%
Cc1cc(C)nc(SCc2cn3c(C)cccc3n2)n1	-11.2%	-0.6%	-11.4%	-3.4	-2.6	-11.2%
N#CCSc1nnc(Nc2ccccc2)s1	0.0%	-0.7%	-5.0%	35.3	12.2	10.2%
COc1ccc(/C(N)=N/OC(=O)c2cccs2)cc1OC	-1.4%	-3.1%	1.3%	7.9	2.0	0.3%
C/C(=N/NC(=O)c1ccncc1)c1ccccc1	1.8%	-1.4%	-6.4%	.	8.6	-7.0%
CCc1cccc(NC(=O)CCc2nc3cccnc3n2Cc2ccc(OC)cc2)c1	-1.8%	.	.	.	.	.
COc1ccc(/C=C/C(=O)c2ccc(O)cc2O)cc1	.	.	-1.8%	.	.	.
COc1ccc(C(=O)Nc2nnc(C3=COCCO3)o2)cc1	1.5%	-0.3%	.	4.6	11.9	-16.6%
Oc1cccc2ccc(N3CCOCC3)nc12	10.6%	-2.5%	-2.6%	27.9	24.5*	-11.2%
O=C(Oc1ccc(-c2cnc3ccccc3n2)cc1)c1ccc(Cl)c([N+](=O)[O-])c1	-5.7%	0.2%	-6.4%	47.7*	36.8*	6.2%
COc1cccc(C(=O)c2c[nH]c(C(=O)NCc3cccs3)c2)c1	-18.2%	7.1%	10.7%	10.7	16.5*	16.9%
COCCCn1c(SCC(=O)Nc2ccc3c(c2)OCCO3)nnc1-c1ccoc1C	-1.8%	3.0%	5.7%	76.2*	26.9*	2.2%
COC(=O)c1ccc(NC(=O)C(=O)c2c[nH]c3ccccc23)cc1	8.3%	4.7%	5.0%	2.1	0.5	0.7%
CCCCCC(=O)NNC(=O)c1c(O)c2ccccc2n(CC)c1=O	-4.5%	6.3%	-8.3%	58.6*	19.0*	-14.4%
Cc1cc(C)nc(Nc2cccc(Cl)c2)n1	2.2%	-0.9%	-16.3%	33.6	15.1*	-20.1%
Clc1ccc(-c2nc3n(n2)Cc2ccccc2-3)cc1	0.6%	?	-2.7%	118.4*	66.3*	-13.0%
CC(=O)Nc1ccc(/C(C)=N\NC(=O)c2ccc(-c3ccccc3)cc2)cc1	.	2.7%	0.0%	7.2	12.5	.
COc1ccc(C(=O)NCCn2ccc3ccccc32)c(OC)c1	-3.9%	0.1%	-9.8%	42.4	37.5*	-6.5%
SMILES	Tb PYK inh	LmPK inhibitor	FBPA Giardia inh	Shiga inhibitor	Cycloheximide cs	RE007 growth inh
CCCN1C(=O)C2(c3ccccc31)c1c(oc3ccccc3c1=O)C(=O)N2CCO (configuration not stated)	-7.0%	.	.	.	.	.
CCOC(=O)c1cccc(Nc2nc(C)cc(C)n2)c1	-8.9%	-0.6%	4.1%	13.2	13.8*	-11.6%
COc1ccccc1C(=O)Nc1cc(-c2cccc(Br)c2)nn1-c1ccccc1	0.4%	.	.	.	.	.
CC(C)c1ccc(/C=C2\SC(=O)N(CC(=O)NCCCn3ccnc3)C2=O)cc1	-2.8%	-0.9%	7.0%	69.4*	39.1*	-1.8%
COC(=O)[C@H](COC(C)(C)C)NC(=O)O[C@@H]1C(=O)c2cc(OC)ccc2O[C@H]1c1ccc(OC)c(Br)c1	.	.	-8.9%	.	.	.
Cn1nc(-c2ccccc2)cc1NC(=O)C1CCCCC1	1.2%	5.2%	2.0%	58.9	40.8*	2.8%
C=CCOC(=O)N[C@H](/C(C(=O)OC)=C(\C)NCc1ccccc1)c1cccc(F)c1	.	.	-1.7%	.	.	.
COc1ccccc1CN1CC(C(=O)NCc2cc(F)ccc2C)CCC1=O (configuration not stated)	-0.2%	-3.2%	1.7%	40.2*	31.9*	-3.0%
Nc1cccc2c1C(=O)N(C(=O)/C=C/c1cccc(F)c1)C2=O	-9.7%	-9.5%	-3.3%	140.1*	34.3*	?
CCOC(=O)CC1(NC(=O)C2CCC(=O)N(CCc3ccccc3)C2)CCCCC1 (configuration not stated)	-10.1%	-2.1%	-0.9%	30.3*	19.6*	-10.6%
CCCOc1ccc(C2=NNC(=O)CC2)cc1	-7.3%	-2.4%	6.5%	12.2	14.6*	19.7%
CCc1ccc(NC(=O)C(=O)NCCN2CCN(Cc3ccc([N+](=O)[O-])cc3)CC2)cc1	-7.5%	-1.5%	4.4%	-4.1	11.3*	4.3%
Cc1ccc(NC(=O)c2noc(C(C)C)c2[N+](=O)[O-])cc1	3.8%	1.7%	-9.6%	78.4*	55.4*	-4.4%
COc1ccc(C2C3C=CCCC3(C)C(=O)N2Cc2ccccc2)cc1Cl (configuration not stated)	.	.	5.6%	-4.3	-0.3	.
Cc1ccc(C(=O)CSc2nc(-c3ccccc3)nc3c2CCCC3)cc1C	-9.2%	.	.	.	.	.
C=C(C)CSc1nc2nc(C)c(Br)cc2[nH]1	.	-1.9%	-13.4%	80.9*	29.8*	.
CC(=O)c1ccc(N2CCN(S(=O)(=O)c3c(C)[nH]c(C)c3C(=O)N3CCCCC3)CC2)cc1	3.0%	6.4%	-11.1%	16.6	18.9*	1.0%
COc1ccc(NC(=O)CN(C)S(=O)(=O)c2ccc3[nH]c4c(c3c2)CCCC4)cc1Cl	-3.5%	.	.	.	.	.
Oc1ccccc1C1=NC(c2ccccc2)NC(c2ccccc2)C1 (configuration not stated)	-8.0%	.	.	.	.	-12.6%
CCOC(=O)c1c(NC(=O)CSc2cn(CCNC(=O)c3ccccc3F)c3ccccc23)sc2c1CCCC2	-7.8%	.	.	.	.	.
O=C(CSc1nnc(C2CCCCC2)o1)Nc1ccccc1Cl	-8.9%	0.6%	-9.4%	71.2*	15.2	-11.8%
COc1ccc(C(=O)Nc2ccc3c(c2)Cc2ccccc2-3)cc1	0.0%	5.8%	.	-5.9	-2.8	-9.8%
Cc1cccc2sc(NC(=O)C3CC3)nc12	-3.8%	-5.6%	19.4%	39.6*	22.6*	-15.7%
